The text below walks through data of PubChem BioAssay (Tox21).

Each structure is given as a SMILES string. Results filed as inconclusive are left out. Unmarked numbers belong to inactive results. The source made the active and inactive calls. Calls follow the shape of the dose curve; as a rule, active = well fitted curve in the direction sought with a large enough effect in the repeat runs; inconclusive = weak or mixed curves; inactive = no such curve, though single readings can be large; an effect the other way counts as inactive or inconclusive.

Experiment [1] in a line: qHTS RealTime-Glo MT Cell Viability Assay in HepG2 cells - 40 hour (AID 1224870). Also: nearly all actives have a fitted effect of over 50% in size. Also: potency is read from the fitted curve at half-maximal effect. The method, boiled down:
(§1)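 HepG2 cells (600/well) mixed with RealTime-Glo MT reagent, settled 5 h at 37 C/5% CO2 before compound addition. Nonlytic NanoLuc luminescence from viable-cell prosubstrate reduction read repeatedly during 40 h treatment at 37 C.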
For orientation: qHTS replaces the single test concentration by a dilution series.

A short description of experiment [2]: qHTS RealTime-Glo MT Cell Viability Assay in HepG2 cells - 8 hour (AID 1224873). Also: nearly all actives have a fitted effect of over 55% in size. Also: potency is read from the fitted curve at half-maximal effect. The method, boiled down:
as §1

Experiment [3] is described as follows: A CellTox Green Cytotoxicity Assay to monitor cytotoxicity in HEK293 cells - 24 hour (AID 1224875). Also: series mostly up to about 77 µM; nearly all actives have a fitted effect of over 45% in size. A digest of the protocol:
(§2)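 Seeding of HEK293 cells together with cytotoxicity dye preceded a 5 h incubation at 37 C/5% CO2. Test compounds in DMSO were then added and fluorescence monitored across 40 h.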

Experiment [4] in a line: qHTS RealTime-Glo MT Cell Viability Assay in HepG2 cells - 32 hour (AID 1224877). Also: nearly all actives have a fitted effect of over 55% in size. Also: potency is read from the fitted curve at half-maximal effect. The method, boiled down: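 HepG2 cells were seeded at 600 cells/well together with NanoLuc luciferase and a cell-permeant prosubstrate, preincubated 5 h at 37 C/5% CO2, then pin-dosed with compounds in DMSO. Nonlytic luminescence from viable cells was read at each time point.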
The nature of experiment [5]: qHTS RealTime-Glo MT Cell Viability Assay in HEK293 cells - 40 hour (AID 1224874). Also: nearly all actives have a fitted effect of over 50% in size. Also: potency is read from the fitted curve at half-maximal effect. The conditions noted are these: RealTime-Glo luminescence; max response: active compounds read low. The method, boiled down:
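Tox21 screen in HEK293 using RealTime-Glo MT chemistry, with cells and reagent co-dispensed. Luminescence proportional to viable cell number was captured at intervals during 40 h compound exposure at 37 C.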

Experiment [6] can be described thus: A CellTox Green Cytotoxicity Assay to monitor cytotoxicity in HepG2 cells - 16 hour (AID 1224876). Also: nearly all actives have a fitted effect of over 45% in size. Also: potency is read from the fitted curve at half-maximal effect. A digest of the protocol: (§3)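 Nonlytic assay: viable cells exclude the dye, so fluorescence scales with cell death. HepG2 at 600 cells/well, compounds added after 5 h, signal read across 40 h.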
Experiment [7] can be described thus: A CellTox Green Cytotoxicity Assay to monitor cytotoxicity in HepG2 cells - 24 hour (AID 1224878). Also: nearly all actives have a fitted effect of over 45% in size. Also: potency is read from the fitted curve at half-maximal effect. The method, boiled down:
as §3

The nature of experiment [8]: A CellTox Green Cytotoxicity Assay to monitor cytotoxicity in HepG2 cells - 40 hour (AID 1224879). Also: nearly all actives have a fitted effect of over 40% in size. Also: potency is read from the fitted curve at half-maximal effect. The method, boiled down:
as §3

Experiment [9] in a line: qHTS RealTime-Glo MT Cell Viability Assay in HEK293 cells - 16 hour (AID 1224872). Also: nearly all actives have a fitted effect of over 50% in size. Also: potency is read from the fitted curve at half-maximal effect. A digest of the protocol: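 HEK293 cells were seeded at 600 cells/well together with NanoLuc luciferase and cell-permeant prosubstrate, preincubated 5 h at 37 C/5% CO2, then given compound in DMSO by pintool. Luminescence from viable-cell prosubstrate reduction was read repeatedly over 40 h.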

A short description of experiment [10]: A CellTox Green Cytotoxicity Assay to monitor cytotoxicity in HEK293 cells - 40 hour (AID 1224871). Also: nearly all actives have a fitted effect of over 45% in size. A digest of the protocol: as §2
% is scaled to controls: 0 for no effect and ±100 for the full control effect.

With `O=C(OCCOCCO)c1ccccc1Nc1cccc(C(F)(F)F)c1`, the Potency entry in experiment [1], in experiment [2], in [3] and in experiment [4] was “inactive” throughout.
With `Cn1c(=O)c2c(ncn2CC(=O)O)n(C)c1=O`, the Potency entry in [1], in [2], in experiment [3], in experiment [6], in experiment [4] and in experiment [7] was “inactive” throughout. Moreover, the Potency result in experiment [8] was “inactive”. The max response in experiment [5] is 1.42%.
Take `CC(=O)Oc1ccc2c(c1)CC[C@@H]1[C@@H]2CC[C@]2(C)[C@@H](O)CC[C@@H]12`: the Potency result in experiment [1], in experiment [2], in experiment [3] and in [4] was “inactive” in each case. Besides, in experiment [5], the Potency is 16.9 µM (active).
For the compound `CNC(=O)N(c1ccccc1)c1ccccc1`, the Potency result in experiment [1], in experiment [2], in experiment [3], in [6], in [4] and in experiment [7] was “inactive” throughout. The Potency result in [8] is “inactive”. Also, the max response in [5] is 10.9%.
For `Nc1nccs1`, the Potency entry in [1], in experiment [9], in experiment [2], in experiment [6], in experiment [7] and in experiment [8] was “inactive” in each case. In addition, the max response in experiment [5] is -15.6%.
With `N#C/C(=C1/SC[C@@H](c2ccc(Cl)cc2Cl)S1)n1ccnc1`, the Potency entry in experiment [1], in experiment [9], in experiment [3], in experiment [6], in [4] and in [7] was “inactive” each time. Besides, the Potency result in experiment [8] was “inactive”. The max response in [5] was -23.1%.
`CC[C@@H]([C@H](C)O)n1ncn(-c2ccc(N3CCN(c4ccc(OC[C@@H]5CO[C@@](Cn6cncn6)(c6ccc(F)cc6F)C5)cc4)CC3)cc2)c1=O`: the Potency entry in experiment [10], in experiment [3], in experiment [7] and in experiment [8] was “inactive” throughout. In addition, the Potency in experiment [5] was 5.35 µM (active).
Take `CC1=C(C=O)C(C)(C)CCC1`: the Potency entry in experiment [1], in [2], in [6], in experiment [7] and in [8] was “inactive” in each case.
As for `Oc1ccc(Nc2ccccc2)cc1`, the Potency entry in [1], in experiment [6], in [7] and in experiment [8] was “inactive” throughout. Besides, in experiment [5], the Potency is 19.5 µM (active).
On to `CCc1nn(CCCN2CCN(c3cccc(Cl)c3)CC2)c(=O)n1CCOc1ccccc1`, for which the Potency in [9] and in experiment [5] was 8.49 µM (active) each time. In addition, the Potency result in experiment [3], in [6] and in [7] was “inactive” in each case.
For the compound `CCCOCCOCCO`, the Potency result in experiment [1], in experiment [2], in [3], in experiment [6] and in experiment [8] was “inactive” throughout. Moreover, the max response in experiment [5] is 2.29%.
In the case of `CCCCC1C(=O)N(c2ccccc2)N(c2ccc(O)cc2)C1=O` (stereo not drawn), the Potency in experiment [1] was 23.9 µM (active); in [8], 10.7 µM (active). The Potency entry in experiment [2] is “inactive”.
For the compound `Fc1ccccc1[C@@H](F)COC1CCC(Nc2ncnc3[nH]ncc23)CC1` (stereo partly drawn), the Potency entry in experiment [1], in experiment [2], in [3], in [6], in [4] and in experiment [7] was “inactive” in each case. The Potency entry in [8] is “inactive”. In [5], the Potency was 24.5 µM (active).
Turning to `CCOC(=O)C(C)Oc1ccc(Oc2nc3ccc(Cl)cc3o2)cc1` (stereo not drawn), the Potency entry in experiment [10], in experiment [3], in experiment [6], in experiment [7] and in experiment [8] was “inactive” throughout. In addition, the results for the Potency in [9] and in experiment [2] were 21.9 µM (active) and 15.5 µM (active), respectively.
Turning to `COc1cc2ncnc(Nc3ccc(F)c(Cl)c3)c2cc1OCCCN1CCOCC1`, the Potency in [1] is 26.8 µM (active); in experiment [9], 9.52 µM (active); in experiment [5], 10.7 µM (active); in experiment [6] it was 23.9 µM (active); in experiment [4], 23.9 µM (active); in [7], 23.9 µM (active). Also, in experiment [8], the Potency is 23.9 µM (active).
With `O=C(N[C@@H](c1ccccc1)[C@@H]1CCCCN1)c1cccc(C(F)(F)F)c1Cl`, the Potency in experiment [1] is 43.6 µM (active); in experiment [5] it was 24.5 µM (active); in experiment [4] it was 43.6 µM (active); in experiment [8], 34.7 µM (active). Besides, the Potency result in [2] is “inactive”.
`CCCCCCCCCCCC[N+](C)(C)CC(=O)[O-]`: the Potency result in [1], in [9], in [2] and in experiment [4] was “inactive” throughout. In addition, in [5], the max response was -3.41%.
For the compound `CCOC(=O)CC(=O)C(=O)OCC`, the Potency entry in [1], in experiment [2], in [3], in experiment [4], in [7] and in [8] was “inactive” in each case. For the same compound, in [5], the Potency was 43.6 µM (active).
